Shown are actives, neighbours in structure and some others; about 3.8% of the full set was active somewhere.
TIM10 inh: growth inhibitors of TIM10 yeast strain. S. cerevisiae TIM10 strain growth, BacTiter-Glo luminescence, 24 h. inhibition, % at 10 µM. 330,000 tested, 1.4% active;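 active = inhibition of 40% or more at the single tested concentration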;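 also: wild-type TIM10 isogenic control strain grown at permissive 25 °C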
tim10-1 inh: growth inhibitors of tim10-1 mutant yeast; S. cerevisiae tim10-1 ts strain growth, BacTiter-Glo, 24 h; inhibition, % at 20 µM; 330,000 tested, 2.2% active;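 active = inhibition of at least 40%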;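 also: mutant grown at 25 °C; 0% = DMSO wells with yeast and 100% = wells holding no yeast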
Yeast superoxide: yeast age-related superoxide inhibition as caloric restriction mimetic; S. cerevisiae aged cells, superoxide DHE fluorescence; hits give low values; superoxide response (% of plate mean), % at 10 µM; 330,000 tested, 0.18% active;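 active = superoxide response under a set limit, about three screen SD below normal, cut at about 65% in these data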;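 also: yeast aged for seven days with compound at 30 °C before DHE staining; 100% = average MFI of all compound-treated wells on the plate with controls excluded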
tim23-1 inh: tim23-1 yeast growth inhibition; AID 463212; S. cerevisiae tim23-1 growth, BacTiter-Glo luminescence, 24 h; inhibition, % at 20 µM; 330,000 tested, 1.3% active;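 active = growth inhibition of the mutant yeast at or above 50%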;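 also: temperature-sensitive mutant grown at 25 °C; plate controls were DMSO-treated mutant yeast for no effect and medium wells lacking yeast for full effect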
NALP3 yeast inh: inhibitors of NALP3 inflammasome in yeast | inhibition, % at 10 µM | Yeast reconstituted NLRP3/ASC/caspase-1, beta-gal luminescence, 24 h | AID 2825 | 330,000 tested, 0.39% active;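 active = inhibition of 50% or more; inactive = inhibition below 50%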;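 also: plate controls were induced DMSO wells for no effect and uninduced yeast grown without galactose for full effect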
tim10-1 confirm: confirmation of tim10-1 mutant yeast growth inhibitors; shares compounds with tim10-1 inh; S. cerevisiae tim10-1 ts strain growth, BacTiter-Glo, 24 h; AID 463213; inhibition, % at 20 µM; 7,400 tested, 56% active;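 active = inhibition of yeast growth at or above a set limit in either of two repeat tests at 20 µM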;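 also: tim10-1 mutant grown at permissive 25 °C to find synthetic lethal compounds; 0% = DMSO yeast wells and 100% = medium wells without yeast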
* hit, by the source's call; . = not tested or not shown.

SMILES | TIM10 inh | tim10-1 inh | Yeast superoxide | tim23-1 inh | NALP3 yeast inh | tim10-1 confirm
COc1ccc(CC(=O)Nc2ccccc2C(=O)N2CCOCC2)cc1OC | -15 | 7 | 95 | -2 | 9 | .
Cc1nc(-c2ccccc2)sc1-c1n[nH]c(=S)n1C | 26 | 48* | 99 | 38 | 11 | 12
Cc1cccn2c(=O)nc(SCC(=O)N3CCCCCC3)nc12 | 5 | 1 | 86 | 6 | 5 | .
CNc1nc(-c2ccccn2)nnc1-c1ccccc1 | 11 | 45* | 91 | 36 | 7 | 32*
O=C(OCC(=O)N1CCCC1=O)c1ccc(F)c(S(=O)(=O)N2CCOCC2)c1 | 4 | 0 | 98 | 4 | 3 | .
Cc1cc(=O)oc2c(C)c(OCC(=O)N3CC[C@@]4(O)CCCC[C@H]4C3)ccc12 | -2 | 7 | 96 | 12 | -4 | .
COC(=O)c1ccc(C(=O)OC)c(NC(=O)c2cccnc2)c1 | -2 | 1 | 99 | -3 | 14 | .
O=C(Cn1ccc(C(F)(F)F)n1)N=Nc1c(O)[nH]c2ccccc12 | 24 | 15 | 101 | 11 | 8 | .
Cc1oc(-c2ccccc2F)nc1CSCC(=O)NC1CCC(C)CC1 (configuration not stated) | 6 | 40* | 96 | 28 | 12 | -7
Cc1ccc(C)c(NC(=O)c2nc(-c3ccccc3)n(-c3ccccc3)n2)c1 | 29 | 43* | 116 | 43 | 1 | 28
COCc1ccc(C(=O)N(C)CC2CCCN(CCc3ccccc3F)C2)o1 (configuration not stated) | 3 | -5 | 103 | 8 | 11 | .
CCC(C)c1ccc(NC(=O)C2CCCN(c3ncccn3)C2)cc1 (configuration not stated) | 37 | 42* | 113 | 43 | 7 | 41*
CCOC(=O)c1ccc(N2C(=O)CC(Sc3nc(C)cc(C)n3)C2=O)cc1 (configuration not stated) | -3 | 20 | 96 | 20 | 18 | .
O=C(/C=N/NC(=O)c1ccc(Cl)cc1Cl)c1ccccc1 | -15 | -5 | 107 | 34 | 4 | .
CC[C@]12c3[nH]c4ccc(Cl)cc4c3CCN1C(=O)[C@@H](CC(=O)NCCC1=CCCCC1)C[C@@H]2C(=O)N1CCN(C(=O)c2ccco2)CC1 | -6 | 23 | 107 | 36 | . | .
COc1ccc(-c2cc(C(F)(F)F)nc(S(=O)(=O)CCC(=O)N3CCOCC3)n2)cc1 | 32 | 48* | 104 | 17 | 16 | 30
CCOC(=O)CSC1=C(C#N)C(c2ccc(Cl)cc2)CC(=O)N1 (configuration not stated) | 4 | 20 | 100 | 41 | 16 | .
O=C(Cc1ccc(S(=O)(=O)N2CCOCC2)s1)Nc1cc(Cl)ccc1Cl | 23 | 44* | 90 | 34 | -2 | 36*
O=C(NNC(=O)c1ccccc1Br)c1ccc(SCC2CCCO2)c([N+](=O)[O-])c1 (configuration not stated) | -3 | 31 | 109 | -7 | 15 | .
COc1ccc(S(=O)(=O)n2oc(=O)cc2-c2ccccc2)cc1 | 14 | 43* | 144 | 14 | -37 | 20
Cc1ccccc1-n1cnnc1SCC(=O)Nc1cccnc1Cl | -15 | 12 | 107 | 8 | 8 | .
COc1cc(CNc2cccc3[nH]c(C(F)(F)F)nc23)cc(OC)c1 | 15 | 42* | 107 | 39 | 14 | 19
CCCc1ccc(C#N)c(SC2CC(=O)N(c3ccc(OC)cc3)C2=O)n1 (configuration not stated) | 10 | 6 | 107 | 10 | 12 | .
Cc1ccc2oc(C(=O)NC3CCS(=O)(=O)C3)cc(=O)c2c1 (configuration not stated) | 1 | -17 | 99 | -11 | 1 | .
COc1ccc(C(=O)Nc2ccc(S(=O)(=O)N3CCN(C)CC3)cc2)cc1 | 5 | 5 | 86 | -9 | 20 | .
SMILES | TIM10 inh | tim10-1 inh | Yeast superoxide | tim23-1 inh | NALP3 yeast inh | tim10-1 confirm
CCSc1ccc2nnc(-c3cccc(F)c3)n2n1 | 33 | 40* | 91 | 38 | 28 | 34*
CCOc1ccc(N(Cc2ccc(OC)cc2)C(=O)c2ccco2)cc1 | 9 | 44* | 85 | 24 | -2 | 20
C/C(=N\NC(=S)NCc1ccccc1)c1ccccc1F | 31 | 46* | 96 | 40 | -6 | 34*
O=C1C2C3C=CC(C3)C2C(=O)N1CCN1CCN(S(=O)(=O)/C=C/c2ccccc2)CC1 (configuration not stated) | 16 | 42* | 87 | 20 | 15 | 23
CCn1c(=S)sc2c(=O)n(-c3ccccc3)c(SC)nc21 | 37 | 48* | 72 | 42 | 3 | 49*
CN(C(=O)CSc1ccncc1)C1CCCN(Cc2ccccc2F)C1 (configuration not stated) | -8 | 5 | 98 | 10 | 16 | .
